In PubChem BioAssay AID1508601 (ICCB-Longwood Screening Facility, Harvard Medical School, 2020):
Values joined by “and” are separate entries in the source; they are usually repeats but may differ in a detail not shown here. Equal values may be shown once. Among all 5,700 compounds or so, about 85 (1%) were called active. No stated cut-off is given here; in the data, active means p53-positive nuclei above about 36% (passing the limit was not always enough); inactive means the rest. Only a selection was taken, and actives are over-represented in it overall.

How the values were obtained:
[1] = p53 stabilisation in HPV-positive human cells, imaging, p53-positive nuclei imaging, 24 h, 48 h (AID 1508601); settings: 24/48 h
[2] = biological target: Cellular tumor antigen p53 (Homo sapiens) (UniProt P04637); assay: as above; settings: 24/48 h, stronger effect = higher value
[3] = measured here: cell number at 24 h, Library stock concentration: 80 uM
[4] = measured here: cell number at 24 h, Library stock concentration: 400 uM
[5] = measured here: cell number at 24 h, Library stock concentration: 2 mM
[6] = measured here: cell number at 24 h, Library stock concentration: 3.33 mM
[7] = measured here: cell number at 24 h, Library stock concentration: 10 mM
[8] = measured here: cell number at 48 h, Library stock concentration: 80 uM
[9] = measured here: cell number at 48 h, Library stock concentration: 400 uM
[10] = measured here: cell number at 48 h, Library stock concentration: 2 mM
[11] = measured here: cell number at 48 h, Library stock concentration: 3.33 mM
[12] = measured here: cell number at 48 h, Library stock concentration: 10 mM
[13] = Library stock concentration: 80 uM
[14] = Library stock concentration: 400 uM
[15] = Library stock concentration: 2 mM
[16] = Library stock concentration: 3.33 mM
[17] = Library stock concentration: 10 mM
[18] = measured here: p53 positive nuclei at 24 h, Library stock concentration: 80 uM
[19] = measured here: p53 positive nuclei at 24 h, Library stock concentration: 400 uM
[20] = measured here: p53 positive nuclei at 24 h, Library stock concentration: 2 mM
[21] = measured here: p53 positive nuclei at 24 h, Library stock concentration: 3.33 mM
[22] = measured here: p53 positive nuclei at 24 h, Library stock concentration: 10 mM
[23] = measured here: cell number at 24 h, concentration not given here
[24] = measured here: cell number at 48 h, concentration not given here
[25] = measured here: p53 positive nuclei at 24 h, concentration not given here

Sequence of Cellular tumor antigen p53 (Homo sapiens) (P04637 whole entry, looked up): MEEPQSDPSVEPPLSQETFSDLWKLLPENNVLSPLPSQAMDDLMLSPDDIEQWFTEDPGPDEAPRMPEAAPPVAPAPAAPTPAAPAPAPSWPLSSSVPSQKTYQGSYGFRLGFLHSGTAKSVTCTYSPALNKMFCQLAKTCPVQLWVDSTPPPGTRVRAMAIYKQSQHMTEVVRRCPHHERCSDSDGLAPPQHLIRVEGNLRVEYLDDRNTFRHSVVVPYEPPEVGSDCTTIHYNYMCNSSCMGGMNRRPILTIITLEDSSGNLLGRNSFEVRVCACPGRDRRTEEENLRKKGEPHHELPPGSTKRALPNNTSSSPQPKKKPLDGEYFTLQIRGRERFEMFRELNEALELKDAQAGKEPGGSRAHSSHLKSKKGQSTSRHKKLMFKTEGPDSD

Cc1c(CN2CCN(C(=O)C(C)O)CC2)sc2c(N3CCOCC3)nc(-c3cnc(N)nc3)nc12 (stereo unspecified)
nuclei count, normalised [1, 3]: 107% | nuclei count, normalised [1, 4]: 110% | nuclei count, normalised [1, 5]: 89.3% | nuclei count, normalised [1, 6]: 82.6% | nuclei count, normalised [1, 7]: 84.4% | nuclei count, normalised [1, 8]: 113% | nuclei count, normalised [1, 9]: 112% | nuclei count, normalised [1, 10]: 89% | nuclei count, normalised [1, 11]: 84% | nuclei count, normalised [1, 12]: 88.2% | p53-positive nuclei, normalised [2, 13]: 0.00265% (inactive) | p53-positive nuclei, normalised [2, 14]: -0.106% (inactive) | p53-positive nuclei, normalised [2, 15]: -0.151% (inactive) | p53-positive nuclei, normalised [2, 16]: -0.349% (inactive) | p53-positive nuclei, normalised [2, 17]: -0.157% (inactive) | p53-positive nuclei, normalised [2, 18]: 0.036% | p53-positive nuclei, normalised [2, 19]: -0.106% | p53-positive nuclei, normalised [2, 20]: -0.151% | p53-positive nuclei, normalised [2, 21]: -0.356% | p53-positive nuclei, normalised [2, 22]: -0.0302%

COc1ccc(-c2nc(N3CCOCC3)c3sc(CN(C)c4ncc(C(=O)NO)cn4)cc3n2)cn1
nuclei count, normalised [1, 3]: 47.5% | nuclei count, normalised [1, 4]: 43.3% | nuclei count, normalised [1, 5]: 39.6% | nuclei count, normalised [1, 6]: 33.2% | nuclei count, normalised [1, 7]: 31.5% | nuclei count, normalised [1, 8]: 22.9% | nuclei count, normalised [1, 9]: 21.1% | nuclei count, normalised [1, 10]: 24.2% | nuclei count, normalised [1, 11]: 21.9% | nuclei count, normalised [1, 12]: 19% | p53-positive nuclei, normalised [2, 13]: 96.8% (active) | p53-positive nuclei, normalised [2, 14]: 94.6% (active) | p53-positive nuclei, normalised [2, 15]: 98.6% (active) | p53-positive nuclei, normalised [2, 16]: 65.1% (active) | p53-positive nuclei, normalised [2, 17]: 81.6% (active) | p53-positive nuclei, normalised [2, 18]: 77.1% | p53-positive nuclei, normalised [2, 19]: 75.3% | p53-positive nuclei, normalised [2, 20]: 81.2% | p53-positive nuclei, normalised [2, 21]: 43.2% | p53-positive nuclei, normalised [2, 22]: 59%

CS(=O)(=O)N1CCN(Cc2cc3nc(-c4cccc5[nH]ncc45)nc(N4CCOCC4)c3s2)CC1
nuclei count, normalised ([1]; measured here: cell number at 24 h, Library stock concentration: 46 uM): 89.1% | nuclei count, normalised [1, 3]: 105% | nuclei count, normalised ([1]; measured here: cell number at 24 h, Library stock concentration: 278 uM): 97% | nuclei count, normalised [1, 4]: 93.5% | nuclei count, normalised ([1]; measured here: cell number at 24 h, Library stock concentration: 1.67 mM): 84.9% | nuclei count, normalised [1, 5]: 94% | nuclei count, normalised [1, 6]: 97.5% | nuclei count, normalised [1, 7]: 66.1% and 64.1% | nuclei count, normalised ([1]; measured here: cell number at 48 h, Library stock concentration: 46 uM): 97% | nuclei count, normalised [1, 8]: 109% | nuclei count, normalised ([1]; measured here: cell number at 48 h, Library stock concentration: 278 uM): 100% | nuclei count, normalised [1, 9]: 93.5% | nuclei count, normalised ([1]; measured here: cell number at 48 h, Library stock concentration: 1.67 mM): 87.3% | nuclei count, normalised [1, 10]: 89.3% | nuclei count, normalised [1, 11]: 101% | nuclei count, normalised [1, 12]: 56.3% and 65.9% | p53-positive nuclei, normalised ([2]; Library stock concentration: 46 uM): -0.00738% (inactive) | p53-positive nuclei, normalised [2, 13]: -0.168% (inactive) | p53-positive nuclei, normalised ([2]; Library stock concentration: 278 uM): -0.0603% (inactive) | p53-positive nuclei, normalised [2, 14]: -0.297% (inactive) | p53-positive nuclei, normalised ([2]; Library stock concentration: 1.67 mM): -0.0683% (inactive) | p53-positive nuclei, normalised [2, 15]: -0.297% (inactive) | p53-positive nuclei, normalised [2, 16]: -0.619% (inactive) | p53-positive nuclei, normalised [2, 17]: -0.184% (inactive) and -0.277% (inactive) | p53-positive nuclei, normalised ([2]; measured here: p53 positive nuclei at 24 h, Library stock concentration: 46 uM): -0.0723% | p53-positive nuclei, normalised [2, 18]: 0.26% | p53-positive nuclei, normalised ([2]; measured here: p53 positive nuclei at 24 h, Library stock concentration: 278 uM): -0.0265% | p53-positive nuclei, normalised [2, 19]: -0.0433% | p53-positive nuclei, normalised ([2]; measured here: p53 positive nuclei at 24 h, Library stock concentration: 1.67 mM): -0.14% | p53-positive nuclei, normalised [2, 20]: -0.0447% | p53-positive nuclei, normalised [2, 21]: -0.329% | p53-positive nuclei, normalised [2, 22]: -0.00819% and -0.118%

CCCCC[C@H](O)/C=C/[C@H]1[C@H](O)CC(=O)[C@@H]1C/C=C\CCCC(=O)Oc1ccc(NC(C)=O)cc1
nuclei count, normalised [1, 23]: 106% | nuclei count, normalised [1, 24]: 115% | p53-positive nuclei, normalised ([2]; concentration not given here): -0.0787% (inactive) | p53-positive nuclei, normalised [2, 25]: -0.118%

CCCCCCCCCC(=O)CC(=O)N[C@H]1CCOC1=O
nuclei count, normalised [1, 23]: 107% | nuclei count, normalised [1, 24]: 108% | p53-positive nuclei, normalised ([2]; concentration not given here): 0.0451% (inactive) | p53-positive nuclei, normalised [2, 25]: -0.0502%

CC1CCNC(=O)c2cc3ccc(C(=O)Nc4nc5ccccc5n4CCCN(C)C)cc3n21 (stereo unspecified)
nuclei count, normalised [1, 3]: 112% | nuclei count, normalised [1, 4]: 107% | nuclei count, normalised [1, 5]: 107% | nuclei count, normalised [1, 7]: 106% | nuclei count, normalised [1, 8]: 115% | nuclei count, normalised [1, 9]: 113% | nuclei count, normalised [1, 10]: 111% | nuclei count, normalised [1, 12]: 119% | p53-positive nuclei, normalised [2, 13]: -0.131% (inactive) | p53-positive nuclei, normalised [2, 14]: -0.0944% (inactive) | p53-positive nuclei, normalised [2, 15]: 0.0714% (inactive) | p53-positive nuclei, normalised [2, 17]: -0.134% (inactive) | p53-positive nuclei, normalised [2, 18]: -0.0686% | p53-positive nuclei, normalised [2, 19]: 0.0741% | p53-positive nuclei, normalised [2, 20]: -0.156% | p53-positive nuclei, normalised [2, 22]: -0.111%
